The results in this text go back to PubChem BioAssay (EPA / NIEHS).

Activity calls are given as the source filed them. How the source made its calls: active means hit-call score of the fitted dose curve at least 0.9, where 1 is the maximum; inactive means score below 0.9.

Read-out in assay [1]: Monokine induced gamma interferon (MIG), CXCL9 (gene 4283)
In words: BSK_hDFCGF_MIG: BioMAP Diversity Plus: hDFCGF Assay for Monokine induced gamma interferon (MIG) Biomarker Activity (AID 2283063). The settings on record: primary human foreskin fibroblasts; actives raise or lower the signal. The method in brief: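 MIG signal, determined by ELISA, reflects 24 h chemical exposure of human skin primary fibroblasts. DMSO serves as negative control and baseline.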

Read-out in assay [2]: Matrix Metallopeptidase 1 (MMP1), MMP1 (gene 4312)
In words: BSK_hDFCGF_MMP1: BioMAP Diversity Plus: hDFCGF Assay for Matrix Metallopeptidase 1 (MMP1) Biomarker Activity (AID 2283064). Conditions: primary human foreskin fibroblasts; actives raise or lower the signal. Put shortly: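 Primary human foreskin fibroblasts in the hDFCGF system were dosed with test chemical, and MMP1 was measured by ELISA 24 h later. Values come from bidirectional curve fitting against the DMSO baseline.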

Read-out in assay [3]: Vascular cell adhesion molecule 1 (VCAM1), VCAM1 (gene 7412)
In words: BSK_hDFCGF_VCAM1: BioMAP Diversity Plus: hDFCGF Assay for Vascular cell adhesion molecule 1 (VCAM1) Biomarker Activity (AID 2283065).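 On AC50: VCAM-1 protein level quantified by ELISA after 24 h chemical exposure.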 Conditions: primary human foreskin fibroblasts; actives raise or lower the signal. The method in brief: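 Cells are dosed, cultured for 24 h, then VCAM-1 is quantified by ELISA; signal increases and decreases are both fitted relative to DMSO.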

Read-out in assay [4]: Plasminogen activator inhibitor-1 (PAI1), SERPINE1 (gene 5054)
In words: BSK_hDFCGF_PAI1: BioMAP Diversity Plus: hDFCGF Assay for Plasminogen activator inhibitor-1 (PAI1) Biomarker Activity (AID 2283066). Conditions: primary human foreskin fibroblasts; actives raise or lower the signal. The method in brief:
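Human foreskin fibroblasts in the hDFCGF system were dosed with compound for 24 h; PAI-1 was quantified by ELISA. Bidirectional curve fitting used DMSO as negative control and baseline.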

Read-out in assay [5]: Intercellular Adhesion Molecule 1 (ICAM1), ICAM1 (gene 3383)
In words: BSK_KF3CT_ICAM1: BioMAP Diversity Plus: KF3CT Assay for Intercellular Adhesion Molecule 1 (ICAM1) Biomarker Activity (AID 2283067). The settings on record: primary human keratinocytes with fibroblasts; actives raise or lower the signal. Put shortly: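 Dose the keratinocyte/fibroblast co-culture, wait 24 h, measure ICAM-1 by ELISA, then fit increases or decreases against DMSO. Cytotoxicity is checked in parallel cultures by SRB total-protein staining.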

Read-out in assay [6]: Interferon-gamma inducible Protein 10 (IP10), CXCL10 (gene 3627)
In words: BSK_KF3CT_IP10: BioMAP Diversity Plus: KF3CT Assay for Interferon-gamma inducible Protein 10 (IP10) Biomarker Activity (AID 2283068). Conditions: primary human keratinocytes with fibroblasts; actives raise or lower the signal. The method in brief: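 In a primary skin co-culture of keratinocytes and fibroblasts, IP-10 is quantified by ELISA at 24 h after dosing. SRB staining of parallel wells monitors overt toxicity. Curves are fitted both directions against DMSO.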

The nature of assay [7]: BSK_KF3CT_SRB: Viability Assessment in the BioMAP Diversity Plus: KF3CT Assay (AID 2283069). The settings on record: primary human keratinocytes with fibroblasts. Put shortly: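 Human primary keratinocyte plus foreskin fibroblast co-culture exposed to chemicals for 24 h. Total protein measured by 0.1% sulforhodamine B staining after 10% TCA fixation, read at 560 nm; bidirectional fitting versus DMSO baseline.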

Read-out in assay [8]: Interleukin-1 alpha (IL1a), IL1A (gene 3552)
In words: BSK_KF3CT_IL1a: BioMAP Diversity Plus: KF3CT Assay for Interleukin-1 alpha (IL1a) Biomarker Activity (AID 2283070). The settings on record: primary human keratinocytes with fibroblasts; actives raise or lower the signal. The method in brief: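 Human keratinocyte plus foreskin fibroblast primary co-culture, sampled 24 h after chemical dosing. IL-1a measured by ELISA; responses fitted bidirectionally against DMSO baseline (negative control), so gain or loss of signal both count.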

Read-out in assay [9]: TIMP metallopeptidase inhibitor 2 (TIMP2), TIMP2 (gene 7077)
In words: BSK_KF3CT_TIMP2: BioMAP Diversity Plus: KF3CT Assay for TIMP metallopeptidase inhibitor 2 (TIMP2) Biomarker Activity (AID 2283071). The settings on record: primary human keratinocytes with fibroblasts; actives raise or lower the signal. The method in brief: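 Human primary keratinocyte/foreskin fibroblast co-culture dosed with chemical and sampled at 24 h. TIMP-2 levels quantified by ELISA; bidirectional fitting against DMSO negative control as baseline.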

Read-out in assay [10]: Transforming growth factor beta 1 (TGFb1), TGFB1 (gene 7040)
In words: BSK_KF3CT_TGFb1: BioMAP Diversity Plus: KF3CT Assay for Transforming growth factor beta 1 (TGFb1) Biomarker Activity (AID 2283072). Conditions: primary human keratinocytes with fibroblasts; actives raise or lower the signal. The method in brief: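 Human keratinocyte plus foreskin fibroblast primary co-culture, dosed with chemical for 24 h. TGF-b1 quantified by ELISA. Activity fitted bidirectionally against DMSO negative control as baseline.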

Read-out in assay [11]: C-C motif chemokine 2 (Homo sapiens) (UniProt P13500)
In words: BSK_KF3CT_MCP1: BioMAP Diversity Plus: KF3CT Assay for Monocyte Chemoattractant Protein 1 (MCP1/CCL2) Biomarker Activity (AID 2283073). The settings on record: primary human keratinocytes with fibroblasts; actives raise or lower the signal. Put shortly: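 Keratinocytes and foreskin fibroblasts were co-cultured, dosed with chemical, and sampled 24 h later. MCP-1 was quantified by ELISA, and the endpoint was analyzed with bidirectional fitting using DMSO as negative control.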

Read-out in assay [12]: Matrix Metallopeptidase 9 (MMP9), MMP9 (gene 4318)
In words: BSK_KF3CT_MMP9: BioMAP Diversity Plus: KF3CT Assay for Matrix Metallopeptidase 9 (MMP9) Biomarker Activity (AID 2283074).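 On AC50: MMP9 protein level quantified by ELISA in the co-culture.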 The settings on record: primary human keratinocytes with fibroblasts; actives raise or lower the signal. Put shortly:
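Keratinocyte plus foreskin fibroblast human primary skin co-culture was dosed with chemical and MMP-9 was quantified by ELISA 24 h later. Bidirectional curve fitting used DMSO as negative control and activity baseline.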

Read-out in assay [13]: urokinase plasminogen activator (uPA), PLAU (gene 5328)
In words: BSK_KF3CT_uPA: BioMAP Diversity Plus: KF3CT Assay for urokinase plasminogen activator (uPA) Biomarker Activity (AID 2283075). Conditions: primary human keratinocytes with fibroblasts; actives raise or lower the signal. Put shortly: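 Human keratinocyte plus foreskin fibroblast primary co-culture exposed to chemical for 24 h. uPA levels were quantified by ELISA, and activity was fitted bidirectionally against a DMSO negative-control baseline.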

Read-out in another assay: CD40, CD40 (gene 958)
In words: BSK_LPS_CD40: BioMAP Diversity Plus: LPS Assay for CD40 Biomarker Activity (AID 2283076). Conditions: primary human HUVEC with PBMC; actives raise or lower the signal. Put shortly:
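CD40 signal, measured by ELISA, is fitted in both directions relative to DMSO vehicle. The system is an LPS-driven human vascular primary co-culture of endothelial cells and PBMC, sampled 24 h after compound addition.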

Read-out in assay [14]: E-selectin (Homo sapiens) (UniProt P16581)
In words: BSK_LPS_Eselectin: BioMAP Diversity Plus: LPS Assay for Eselectin Biomarker Activity (AID 2283077). Conditions: primary human HUVEC with PBMC; actives raise or lower the signal. The method in brief: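 Signal of E-selectin, detected by ELISA, served as the endpoint; cells were umbilical vein endothelium with PBMC, read 24 h after treatment. DMSO defined baseline, and both increases and decreases were fitted.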

Read-out in assay [15]: Interleukin-8 (IL8), CXCL8 (gene 3576)
In words: BSK_LPS_IL8: BioMAP Diversity Plus: LPS Assay for Interleukin-8 (IL8) Biomarker Activity (AID 2283078). Conditions: primary human HUVEC with PBMC; actives raise or lower the signal. Put shortly: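 Endothelial cells and PBMC from human donors are co-cultured, treated with chemicals and LPS, then assayed for IL-8 by ELISA after 24 h. Parallel SRB staining (0.1% SRB after 10% TCA fixation, 560 nm) flags cytotoxicity.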

Assay [16] can be described thus: BSK_LPS_SRB: Viability Assessment in the BioMAP Diversity Plus: LPS Assay (AID 2283079).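 Further: total protein by sulforhodamine B absorbance as a cytotoxicity measure; measured one day after compound addition.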 Conditions: primary human HUVEC with PBMC. Put shortly: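 Overt cytotoxicity was gauged by sulforhodamine B total-protein staining in a primary human vascular endothelial and mononuclear cell co-culture 24 h post-dosing. Activity was fitted in both directions relative to DMSO.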

Read-out in assay [17]: Interleukin-1 alpha (IL1a), IL1A (gene 3552)
In words: BSK_LPS_IL1a: BioMAP Diversity Plus: LPS Assay for Interleukin-1 alpha (IL1a) Biomarker Activity (AID 2283080). The settings on record: primary human HUVEC with PBMC; actives raise or lower the signal. Put shortly:
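Measured: IL-1 alpha via ELISA at 24 h in LPS-activated human umbilical vein endothelium–PBMC co-culture. Baseline: DMSO, bidirectional fitting.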

Read-out in assay [18]: Monocyte Chemoattractant Protein-1 (MCP1), CCL2 (gene 6347)
In words: BSK_LPS_MCP1: BioMAP Diversity Plus: LPS Assay for Monocyte Chemoattractant Protein-1 (MCP1) Biomarker Activity (AID 2283081). Conditions: primary human HUVEC with PBMC; actives raise or lower the signal. The method in brief: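 LPS-stimulated HUVEC/PBMC co-culture; chemical, 24 h; MCP-1 by ELISA; bidirectional fit vs DMSO; cytotoxicity via SRB (0.1% stain, 10% TCA fix, 560 nm) in parallel wells.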

A short description of assay [19]: BSK_LPS_PGE2: BioMAP Diversity Plus: LPS Assay for Prostaglandin E2 (PGE2) Biomarker Activity (AID 2283082). The settings on record: primary human HUVEC with PBMC; actives raise or lower the signal. The method in brief:
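HUVEC plus PBMC co-culture stimulated with LPS; secreted PGE2 quantified by ELISA 24 h after chemical dosing. Activity fitted bidirectionally against DMSO as negative control and baseline; parallel SRB total-protein staining served as cytotoxicity check.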

Sequence of E-selectin (Homo sapiens) (P16581 whole entry, looked up): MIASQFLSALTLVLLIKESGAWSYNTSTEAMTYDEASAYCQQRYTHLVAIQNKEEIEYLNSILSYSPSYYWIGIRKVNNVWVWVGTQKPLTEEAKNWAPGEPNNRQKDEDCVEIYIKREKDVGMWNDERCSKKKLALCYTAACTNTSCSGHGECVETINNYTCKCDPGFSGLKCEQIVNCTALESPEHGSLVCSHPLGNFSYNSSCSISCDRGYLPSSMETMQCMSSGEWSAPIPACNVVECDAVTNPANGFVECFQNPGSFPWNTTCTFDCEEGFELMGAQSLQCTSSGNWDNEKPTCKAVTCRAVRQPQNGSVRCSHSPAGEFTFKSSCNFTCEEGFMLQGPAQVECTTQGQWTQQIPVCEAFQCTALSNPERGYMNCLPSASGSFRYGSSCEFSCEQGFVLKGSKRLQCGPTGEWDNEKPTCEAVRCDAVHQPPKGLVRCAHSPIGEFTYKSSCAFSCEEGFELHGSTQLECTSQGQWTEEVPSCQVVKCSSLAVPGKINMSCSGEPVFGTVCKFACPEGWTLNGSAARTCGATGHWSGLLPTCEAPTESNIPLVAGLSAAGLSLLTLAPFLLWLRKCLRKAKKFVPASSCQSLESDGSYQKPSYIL

As for `OC[C@H]1O[C@@](CO)(O[C@H]2O[C@H](CO)[C@@H](O)[C@H](O)[C@H]2O)[C@@H](O)[C@@H]1O`, the result in [1], in assay [2], in assay [3], in assay [4], in assay [5] and in assay [6] was inactive. Moreover, the result in assay [7], in [8], in assay [9], in assay [10], in [11] and in assay [12] was inactive. Besides, the outcome in assay [13] is “inactive”; in the assay with CD40, CD40 (gene 958), “inactive”; in assay [14], “inactive”; in assay [15], “inactive”; in [16], “inactive”; in [17] it was “inactive”. The outcome in [18] and in [19] was inactive.

One may read the AC50 as the concentration giving half of the maximal activity seen. For the compound `CCCCC(CC)C(=O)OCCOCCOCCOC(=O)C(CC)CCCC` (stereo not given), the result in [1], in assay [2], in assay [3], in assay [4], in [5] and in assay [6] was inactive. The result in assay [7], in assay [8], in assay [9], in [10], in assay [11] and in assay [12] was inactive. In addition, the outcome was “inactive” in assay [13]; “inactive” in the assay with CD40, CD40 (gene 958); “inactive” in [14]; “inactive” in [16]; “inactive” in [17]; “inactive” in assay [18]. Further, the result in assay [19] was inactive. In addition, in assay [15], the concentration at half-maximal activity (AC50) is 15.7 µM (active).

Consider `OCc1c[nH]c2ccccc12`, for which the outcome in [1], in [5], in assay [6], in assay [7], in assay [8] and in assay [9] was inactive. The outcome in [10] was “inactive”; in assay [11], “inactive”; in [13], “inactive”; with CD40, CD40 (gene 958) it was “inactive”; in assay [14] it was “inactive”; in assay [15], “inactive”. The result in assay [16], in assay [17], in assay [18] and in assay [19] was inactive. For the same compound, the AC50 in [2] was 0.655 µM (active); in assay [3], 3.97 µM (active); in assay [4], 4.75 µM (active); in [12], 20 µM (active).
